# Reference: PubChem BioAssay (EPA / NIEHS)
# Activity calls are given as the source filed them. Rule for the calls: active = hit-call score of the fitted dose curve at least 0.9, where 1 is the maximum; inactive = score below 0.9.
# How the values were obtained:
# [1] = read-out: Vascular endothelial growth factor receptor 2 (Homo sapiens) (UniProt P35968); test: BSK_4H_VEGFRII: BioMAP Diversity Plus: 4H Assay for Vascular endothelial growth factor receptor 2 (VEGFR2) Biomarker Activity (AID 2283031); conditions: primary human endothelial cells (HUVEC); actives raise or lower the signal
# Method in brief: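 In this multiplexed HUVEC system, biomarker ELISA was performed after 24 h chemical exposure. Parallel SRB staining (TCA fixation, 560 nm) tracked cytotoxicity; DMSO served as baseline.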
# [2] = read-out: Vascular cell adhesion molecule 1 (VCAM1), VCAM1 (gene 7412); test: BSK_4H_VCAM1: BioMAP Diversity Plus: 4H Assay for Vascular cell adhesion molecule 1 (VCAM1) Biomarker Activity (AID 2283033); conditions: primary human endothelial cells (HUVEC); actives raise or lower the signal;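 for outcome: cell-surface VCAM-1 protein measured by ELISA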
# Method in brief: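 ELISA read-out of VCAM-1 on human umbilical vein endothelium 24 hours after chemical dosing; gain or loss of signal was fitted relative to DMSO, with sulforhodamine B staining of parallel cultures flagging overt cytotoxicity.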
# [3] = read-out: Interferon-gamma inducible Protein 10 (IP10), CXCL10 (gene 3627); test: BSK_BE3C_IP10: BioMAP Diversity Plus: BE3C Assay for Interferon-gamma inducible Protein 10 (IP10) Biomarker Activity (AID 2283034); conditions: primary human bronchial epithelial cells; actives raise or lower the signal
# Method in brief: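 Chemical is dosed onto human lung bronchial epithelial primary cells, cultures are incubated 24 h, and IP-10 is then quantified by ELISA. Gain or loss of signal is fitted in both directions relative to DMSO.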
# [4] = read-out: Monokine induced gamma interferon (MIG), CXCL9 (gene 4283); test: BSK_BE3C_MIG: BioMAP Diversity Plus: BE3C Assay for Monokine induced gamma interferon (MIG) Biomarker Activity (AID 2283035); conditions: primary human bronchial epithelial cells; actives raise or lower the signal;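 note: MIG protein measured by ELISA in BE3C cultures after 24 h of dosing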
# Method in brief: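 ELISA read-out of MIG in human lung bronchial epithelial primary cultures, 24 h post-dosing. Bidirectional curve fit vs DMSO baseline.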
# [5] = read-out: Transforming growth factor beta 1 (TGFb1), TGFB1 (gene 7040); test: BSK_BE3C_TGFb1: BioMAP Diversity Plus: BE3C Assay for Transforming growth factor beta 1 (TGFb1) Biomarker Activity (AID 2283036;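 note: TGF-b1 protein level measured by ELISA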); conditions: primary human bronchial epithelial cells; actives raise or lower the signal
# Method in brief: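 Primary human lung bronchial epithelial cells; compound exposure 24 h; TGF-b1 by ELISA; bidirectional fit, DMSO baseline. Parallel SRB total-protein staining for cytotoxicity.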
# [6] = read-out: Plasminogen activator inhibitor-1 (PAI1), SERPINE1 (gene 5054); test: BSK_BE3C_PAI1: BioMAP Diversity Plus: BE3C Assay for Plasminogen activator inhibitor-1 (PAI1) Biomarker Activity (AID 2283037); conditions: primary human bronchial epithelial cells; actives raise or lower the signal
# Method in brief: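 Primary human lung bronchial epithelial cells; chemical dosing; 24 h; PAI-1 measured by ELISA; bidirectional fit referenced to DMSO as negative control.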
# [7] = read-out: urokinase plasminogen activator (uPA), PLAU (gene 5328); test: BSK_BE3C_uPA: BioMAP Diversity Plus: BE3C Assay for urokinase plasminogen activator (uPA) Biomarker Activity (AID 2283038); conditions: primary human bronchial epithelial cells; actives raise or lower the signal;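 note: uPA protein level quantified by ELISA in cell cultures; uPA read one day after compound addition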
# Method in brief: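 Using confluent primary human lung bronchial epithelial cultures, we dosed chemicals, waited 24 h, then ran a uPA ELISA, fitting bidirectionally against DMSO.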
# [8] = read-out: Urokinase-type plasminogen activator receptor (uPAR), PLAUR (gene 5329); test: BSK_BE3C_uPAR: BioMAP Diversity Plus: BE3C Assay for Urokinase-type plasminogen activator receptor (uPAR) Biomarker Activity (AID 2283039); conditions: primary human bronchial epithelial cells; actives raise or lower the signal;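 note: uPAR protein level measured by ELISA on the cells; cells exposed to compound for one day before measurement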
# Method in brief: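 Human bronchial epithelial primary cells; chemical exposure 24 h; uPAR by ELISA; bidirectional fit vs DMSO control.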
# [9] = read-out: Interleukin-6 (IL6), IL6 (gene 3569); test: BSK_CASM3C_IL6: BioMAP Diversity Plus: CASM3C Assay for Interleukin-6 (IL6) Biomarker Activity for (AID 2283040); conditions: primary human coronary artery smooth muscle cells; actives raise or lower the signal
# [10] = read-out: Tissue plasminogen activator (tPA), PLAT (gene 5327); test: BSK_BE3C_tPA: BioMAP Diversity Plus: BE3C Assay for Tissue plasminogen activator (tPA) Biomarker Activity (AID 2283041); conditions: primary human bronchial epithelial cells; actives raise or lower the signal;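 note: tPA level quantified by ELISA one day after compound addition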
# Method in brief: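 Primary human lung bronchial epithelial cultures receive test chemical; after 24 h, tPA is quantified by ELISA, and gain or loss of signal is fitted bidirectionally relative to DMSO baseline.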
# [11] = read-out: Interleukin-8 (IL8), CXCL8 (gene 3576); test: BSK_CASM3C_IL8: BioMAP Diversity Plus: CASM3C Assay for Interleukin-8 (IL8) Biomarker Activity (AID 2283042); conditions: primary human coronary artery smooth muscle cells; actives raise or lower the signal;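 note: IL-8 protein level quantified by ELISA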
# [12] = read-out: Human Leukocyte Antigen - DR isotype (HLADR), HLA-DRA (gene 3122); test: BSK_CASM3C_HLADR: BioMAP Diversity Plus: CASM3C Assay for Human Leukocyte Antigen - DR isotype (HLADR) Biomarker Activity (AID 2283043); conditions: primary human coronary artery smooth muscle cells; actives raise or lower the signal;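 note: cell-surface HLA-DR protein level quantified by ELISA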
# [13] = read-out: Macrophage colony-stimulating factor (MCSF), CSF1 (gene 1435); test: BSK_CASM3C_MCSF: BioMAP Diversity Plus: CASM3C Assay for Macrophage colony-stimulating factor (MCSF) Biomarker Activity (AID 2283044); conditions: primary human coronary artery smooth muscle cells; actives raise or lower the signal;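 note: M-CSF protein amount quantified by ELISA after 24 h exposure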
# [14] = read-out: Low-density lipoprotein receptor (LDLR), LDLR (gene 3949); test: BSK_CASM3C_LDLR: BioMAP Diversity Plus: CASM3C Assay for Low-density lipoprotein receptor (LDLR) Biomarker Activity (AID 2283045); conditions: primary human coronary artery smooth muscle cells; actives raise or lower the signal;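 note: LDLR protein level on the cell surface quantified by ELISA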
# [15] = read-out: Monocyte Chemoattractant Protein-1 (MCP1), CCL2 (gene 6347); test: BSK_CASM3C_MCP1: BioMAP Diversity Plus: CASM3C Assay for Monocyte Chemoattractant Protein-1 (MCP1) Biomarker Activity (AID 2283046); conditions: primary human coronary artery smooth muscle cells; actives raise or lower the signal;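 note: MCP-1 level quantified by ELISA 24 h after dosing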
# [16] = BSK_CASM3C_Proliferation: Cell Proliferation Assessment in the BioMAP Diversity Plus: CASM3C Assay (AID 2283047); conditions: primary human coronary artery smooth muscle cells;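 note: sulforhodamine B total protein stain as relative cell number at 560 nm; sub-confluent cells exposed 48 h before staining; fitted both ways against DMSO so gain or loss of cell number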
# [17] = read-out: Monokine induced gamma interferon (MIG), CXCL9 (gene 4283); test: BSK_CASM3C_MIG: BioMAP Diversity Plus: CASM3C Assay for Monokine induced gamma interferon (MIG) Biomarker Activity (AID 2283048); conditions: primary human coronary artery smooth muscle cells; actives raise or lower the signal;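 note: MIG protein level measured by ELISA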
# [18] = read-out: serum amyloid A (SAA), SAA1 (gene 6288); test: BSK_CASM3C_SAA: BioMAP Diversity Plus: CASM3C Assay for serum amyloid A (SAA) Biomarker Activity (AID 2283049); conditions: primary human coronary artery smooth muscle cells; actives raise or lower the signal;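 note: SAA protein level quantified by ELISA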
# [19] = BSK_CASM3C_SRB: Viability Assessment in the BioMAP Diversity Plus: CASM3C Assay (AID 2283050); conditions: primary human coronary artery smooth muscle cells;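 note: total protein by SRB staining as cytotoxicity measure in parallel cultures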
compound,measurement,setting,value
O=C(O)c1ccccc1C(=O)OCc1ccccc1,outcome,[1],inactive
same,outcome,[2],inactive
same,outcome,[3],inactive
same,outcome,[4],inactive
same,outcome,[5],inactive
same,outcome,[6],inactive
same,outcome,[7],inactive
same,outcome,[8],inactive
same,outcome,[9],inactive
same,outcome,[10],inactive
same,outcome,[11],inactive
same,outcome,[12],inactive
same,outcome,[13],inactive
same,outcome,[14],inactive
same,outcome,[15],inactive
same,outcome,[16],inactive
same,outcome,[17],inactive
same,outcome,[18],inactive
same,outcome,[19],inactive
O=CCCCC=O,outcome,[1],inactive
same,AC50,[2],31.5 µM (active)
same,outcome,[3],inactive
same,outcome,[4],inactive
same,outcome,[5],inactive
same,AC50,[6],32.8 µM (active)
same,outcome,[8],inactive
same,outcome,[9],inactive
same,outcome,[10],inactive
same,outcome,[11],inactive
same,AC50,[12],30.2 µM (active)
same,outcome,[13],inactive
same,outcome,[14],inactive
same,outcome,[15],inactive
same,AC50,[16],23.5 µM (active)
same,outcome,[17],inactive
same,outcome,[18],inactive
same,outcome,[19],inactive
O=C=NCCCCCCN=C=O,outcome,[1],inactive
same,outcome,[2],inactive
same,outcome,[3],inactive
same,outcome,[4],inactive
same,outcome,[5],inactive
same,outcome,[6],inactive
same,outcome,[8],inactive
same,outcome,[9],inactive
same,outcome,[10],inactive
same,outcome,[11],inactive
same,outcome,[12],inactive
same,outcome,[13],inactive
same,outcome,[14],inactive
same,outcome,[15],inactive
same,outcome,[16],inactive
same,outcome,[17],inactive
same,outcome,[18],inactive
same,outcome,[19],inactive
O=C1O[C@H]([C@@H](O)CO)C(O)=C1O,outcome,[1],inactive
same,outcome,[2],inactive
same,outcome,[3],inactive
same,outcome,[4],inactive
same,outcome,[5],inactive
same,outcome,[6],inactive
same,outcome,[7],inactive
same,outcome,[8],inactive
same,outcome,[9],inactive
same,outcome,[10],inactive
same,outcome,[11],inactive
same,outcome,[12],inactive
same,outcome,[13],inactive
same,outcome,[14],inactive
same,outcome,[15],inactive
same,outcome,[16],inactive
same,outcome,[17],inactive
same,outcome,[18],inactive
same,outcome,[19],inactive
